This note sets out measurements from PubChem BioAssay AID651815 (National Center for Advancing Translational Sciences (NCATS), 2012).

Values joined by “and” are separate entries in the source; they are usually repeats but may differ in a detail not shown here. Identical values can stand only once. Hit rate of the full screen: of about 2,100 compounds, about 1,100 (52%) were called active. Not shown: some 29% with an inconclusive outcome. Calls follow the shape of the dose curve; as a rule, active = well fitted inhibition curve with a large enough effect; inconclusive = small, poorly fitted or top-dose-only effect; inactive = no such curve, though single readings can be large or run the other way. The set was probably picked from earlier hits. Some of the results follow.
Potency is read from the fitted curve at half-maximal effect.

This test deals with DNA dC->dU-editing enzyme APOBEC-3F (Homo sapiens) (UniProt Q8IUX4). In words: qHTS for inhibitors of Vif-A3F interactions: Cherry picks counterscreen. Also: nearly all actives have a fitted effect of over 65% in size. The following applies: HeLa A3F-eYFP/Vif cells, eYFP fluorescence, 24 h; series mostly up to 46.1 µM. A digest of the protocol: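 HeLa cells stably expressing A3F-eYFP and Vif, cultured overnight, then treated 24 h at 37 degrees C with compounds at several concentrations; yellow fluorescence (488 nm Ex/500-530 nm Em) imaged on Acumen; MG132 positive control.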
Sequence of DNA dC->dU-editing enzyme APOBEC-3F (Homo sapiens) (Q8IUX4 whole entry, looked up): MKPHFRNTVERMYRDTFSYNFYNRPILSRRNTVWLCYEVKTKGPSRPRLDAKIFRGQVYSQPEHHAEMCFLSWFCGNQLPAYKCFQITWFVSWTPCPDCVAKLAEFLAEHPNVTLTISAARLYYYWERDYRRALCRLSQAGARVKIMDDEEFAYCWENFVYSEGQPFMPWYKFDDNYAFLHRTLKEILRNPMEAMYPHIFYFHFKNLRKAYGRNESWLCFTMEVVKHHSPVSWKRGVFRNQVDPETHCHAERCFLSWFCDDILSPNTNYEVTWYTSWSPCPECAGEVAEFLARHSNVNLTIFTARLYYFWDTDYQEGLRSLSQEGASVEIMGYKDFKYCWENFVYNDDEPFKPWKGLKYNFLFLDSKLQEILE
In general terms: qHTS replaces the single test concentration by a dilution series.
Consider `O=c1[nH]c(CN2CCN(c3ccccc3)CC2)nc2scc(-c3ccccc3)c12`, for which the Potency was 16.4 µM (active). As for `O=C(CC1CC2CCC1C2)Nc1nc(-c2ccccn2)cs1` (stereo unspecified), the entry is “inactive”; as for `FC(F)(Cl)c1nnc2ccc(Cl)nn12`, 6.27 µM (active); as for `S=C(Nc1cccc2ccccc12)NN1CCCCCC1`, “inactive”. As for `N#Cc1c(-c2ccccc2F)cc(C2CC2)nc1SCC(=O)c1cccs1`, the figure is 14 µM (active). `COc1ccc(NC(=O)C2(C)Cc3c(-c4cccc(NC(C)=O)c4)ccnc3O2)cn1` (stereo unspecified): the Potency is 7.04 µM (active).

As for `CC(=O)Nc1ccc(-c2ccnc3c2CC(C(=O)NCc2cccc(Cl)c2)O3)cc1` (stereo unspecified), the Potency was 3.53 µM (active). The figure for `O=[N+]([O-])c1ccc(C2=NN(c3ccccc3)C(c3ccco3)C2)cc1` (stereo unspecified) is 1.58 µM (active); for `CCOC(=O)/C(=C/C1=CC(=C/N(C)C)/C(=O)O1)C(C)=O` it is “inactive”.

Consider `N=C1/C(=C\c2coc3ccccc3c2=O)C(=O)N=C2SC(c3ccncc3)=NN12`, for which the Potency was 20.6 µM (active). As for `Cn1cc(C2=C(c3ccc(Cl)cc3Cl)C(=O)NC2=O)c2ccccc21`, the figure is 14.6 µM (active) and 20.6 µM (active); as for `CCCN1CCC(=NNc2ccc(S(=O)(=O)N3CCOCC3)cc2[N+](=O)[O-])CC1`, 3.96 µM (active). Turning to `Cc1[nH]c2ccccc2c1/C=C/C(=O)c1ccccc1`, the Potency was 23.1 µM (active). As for `Cc1cc(C)cc(NC(=O)/C=C/c2ccc([N+](=O)[O-])s2)c1`, the figure is 16.4 µM (active); as for `Cc1ccc2nc(/C(C#N)=C/c3ccc(-c4ccc(F)cc4F)o3)[nH]c2c1`, 4.61 µM (active). As for `CC(=O)Nc1ccc(S(=O)(=O)N2c3ccccc3C(C)=CC2(C)C)cc1`, the figure is 2.23 µM (active). Turning to `COc1ccc(OC)c(C2CC(=O)c3c([nH]c(C(=O)OCC4CCCO4)c3C)C2)c1` (stereo unspecified), the Potency is 12.5 µM (active). The entry for `O=[N+]([O-])c1ccccc1C1Nc2cccc3cccc(c23)N1` is “inactive”.

Regarding `Cc1cccc2cc3c(N)c(C(=O)N4CCOCC4)sc3nc12`, the Potency is 16.4 µM (active). `O=C(N/N=C/c1ccco1)c1cc(-c2ccncc2)nc2ccccc12`: the Potency was 6.27 µM (active). As for `Cc1noc(C)c1CSc1nc2ccccc2c(=O)n1-c1ccccc1`, the figure is 3.53 µM (active); as for `COc1cc(/C=C2\SC(=Nc3cccnc3)NC2=O)cc(OC)c1OC`, “inactive”; as for `COc1ccc(-n2nc3c(N4CCCC(C(=O)NCCc5ccccc5C)C4)nnc(C)c3c2C)cc1` (stereo unspecified), 25.9 µM (active). As to `Oc1sc(C=Nc2ccc(F)cc2)c2ccccc12`, the Potency was 20.6 µM (active). `O=C(Nc1nc(NC(=O)c2ccco2)n(-c2ccccc2)n1)c1ccccc1`: the Potency entry was “inactive”. The figure for `COc1cccc(NC(=O)c2oc3ccc(S(=O)(=O)N4CCC5(CC4)OCCO5)cc3c2C)c1` is 13 µM (active); for `Cc1cc(NC(=O)CSc2nc(-c3cccs3)nc3ccccc23)no1` it is 0.994 µM (active); for `COc1ccc(NC(=O)c2oc3ccc(S(=O)(=O)N4CCOCC4)cc3c2C)cc1` it is “inactive”. As to `COc1ccc(OC)c(C2C=C(c3ccc(C)c(C)c3)Nc3nnnn32)c1` (stereo unspecified), the Potency is 4.98 µM (active).

`Cc1cccc(/C=C/C(=O)c2ccc([N+](=O)[O-])o2)c1`: the Potency was 4.98 µM (active). As for `O=C(NCc1ccc2c(c1)OCO2)c1cc([N+](=O)[O-])ccc1N1CCOCC1`, the figure is 4.98 µM (active); as for `CN(C)c1ccc(/C=C(/C#N)C(=O)Nc2nc3c(s2)CCN(Cc2ccccc2)C3)cc1`, 0.314 µM (active).

Take `Nc1c(C(=O)Nc2ccc(S(=O)(=O)N3CCCC3)cc2)sc2nc3ccc(OC(F)(F)F)cc3cc12`: the Potency is 23.1 µM (active). Consider `N#CC1=C(N)Oc2ccc3ccc(O)cc3c2C1c1ccsc1` (stereo unspecified), for which the Potency entry was “inactive”. With `CCCc1nc2c(C)cc(Br)cn2c1Cc1ccccc1`, the Potency result is “inactive”. The figure for `COc1ccccc1C1=NOC(COc2ccc3c(C)cc(=O)oc3c2)C1` (stereo unspecified) is 1.12 µM (active).

Take `O=S(=O)(Nc1nc2ccccc2nc1N1CCN(c2ccccn2)CC1)c1ccc(Cl)cc1`: the Potency was 16.4 µM (active). `C=C(C)CNC(=S)NNC(=O)c1ccco1`: the Potency result was “inactive”. With `O=S(=O)(Nc1nc2n(n1)C(c1ccccc1)C=C(c1ccc(Cl)cc1)N2)c1ccccc1` (stereo unspecified), the Potency result was “inactive”. `O=C1CCCN1c1ccc(S(=O)(=O)Nc2ccc3c(c2)OCCO3)cc1`: the Potency was 3.96 µM (active). As for `Cc1ccnc(NC(=S)NC(=O)/C=C/c2ccco2)c1`, the figure is 11.2 µM (active); as for `CCCCCCc1cc2cc(-c3nnc(-c4ccccc4OC)o3)c(=O)oc2cc1O`, 1.98 µM (active); as for `Nc1c(C(=O)Nc2nc3ccccc3s2)sc2nc(-c3cccs3)ccc12`, 18.4 µM (active). The entry for `O=C1NC(=Nc2ccccc2Cl)S/C1=C\c1cc([N+](=O)[O-])ccc1O` is “inactive”; for `CN(C)c1ccc(/C=C/c2ccnc3c(Cl)cccc23)cc1` it is 9.2 µM (active). Consider `CC[n+]1ccc(/C=C/c2c[nH]c3ccccc23)cc1`, for which the Potency was 1.84 µM (active).

Turning to `COc1cccc(/C=N/n2c(C3CCCCC3)n[nH]c2=S)c1O`, the Potency entry is “inactive”. The figure for `CCN(CC)c1cc(C)c(/C=C/c2ccnc3ccccc23)cc1C` is 20.6 µM (active).

In the case of `CCN(CC)c1ccc2cc(-c3nc(-c4ccc(Cl)cc4Cl)cs3)c(=O)oc2c1`, the Potency result was “inactive”. The figure for `O=C(Nc1cc(=O)[nH]c(=O)[nH]1)c1cc(Cl)ccc1Cl` is 8.86 µM (active); for `Nc1ccccc1/C=C/c1ccnc2ccccc12` it is 16.4 µM (active). As for `COc1ccc(NC(=O)C2Cc3c(-c4cccc(NC(C)=O)c4)ccnc3O2)cn1` (stereo unspecified), the figure is 7.9 µM (active).

On to `CC(=O)Nc1cccc(-c2ccnc3c2CC(C)(C(=O)NCc2cccs2)O3)c1` (stereo unspecified), for which the Potency is 4.44 µM (active). As for `Nc1nn(-c2ccccc2)c(N)c1N=Nc1ccccc1`, the figure is 2.23 µM (active). As for `c1ccc(-c2cnn3c(-c4ccccc4)c(-c4ccccc4)nc3n2)cc1`, the figure is 0.461 µM (active); as for `Cc1cc(C)cc(NC(=O)Cn2c(=O)oc3cc(S(=O)(=O)N4CCC(C)CC4)ccc32)c1`, 12.5 µM (active); as for `O=C(c1ccccn1)C1CCCN(Cc2cn[nH]c2-c2cc3ccccc3o2)C1` (stereo unspecified), “inactive”. With `Cc1ccc2nc(/C(C#N)=C/c3ccc(-c4ccccc4C(=O)O)o3)[nH]c2c1`, the Potency was 4.61 µM (active). The figure for `O=C(CSc1nc(-c2ccco2)cc(C(F)(F)F)n1)Nc1cccnc1` is 11.2 µM (active); for `CCN(CC)c1ccc(/C=C/c2ccncc2)cc1` it is 13 µM (active).

Take `O=C(Nc1nc2ccc(S(=O)(=O)N3CCCC3)cc2s1)C1CCCCC1`: the Potency is 4.44 µM (active). As for `COc1cccc(N2CC(O)=C(c3nc4ccccc4s3)C2=N)c1`, the Potency was 7.9 µM (active). As for `CCN1/C(=C\C=C(C(C)=O)C(C)=O)Sc2ccccc21`, the figure is 14.6 µM (active); as for `O=[N+]([O-])c1ccc(N/N=C/c2sc(N3CCOCC3)nc2-c2ccccc2)c(S(=O)(=O)Nc2ccccc2Cl)c1`, 5.8 µM (active); as for `CNC(=S)N/N=C/c1ccc(N2CCOCC2)s1`, “inactive”. As for `O=C1c2ccccc2-c2onc3c(N4CCN(C5CCCCC5)CC4)cc(NCCO)c1c23`, the figure is 5.8 µM (active); as for `COc1ccc(-c2cc(NC(C)=O)c3ncc(-c4cc(OC)c(OC)c(OC)c4)n3c2)cn1`, 7.04 µM (active); as for `COc1cccc(Cn2c(-c3nonc3N)nc3ccccc32)c1`, 1.58 µM (active). The entry for `NC(=S)N/N=C/c1cccc(O)c1O` is “inactive”; for `O=c1[nH]c(-c2cccnc2)nc2sc(-c3ccccc3)cc12` it is 4.44 µM (active). As to `COC(=O)c1cccc(NS(=O)(=O)c2ccc(OC)cc2)c1C`, the Potency was 3.53 µM (active). As for `COc1cccc(-c2cnc3c(NC=O)cc(-c4cc(OC)c(OC)c(OC)c4)cn23)c1`, the figure is 15.8 µM (active). `CCCOc1ccc2cc(C(=O)NCc3ccccc3)c(=O)oc2c1`: the Potency result was “inactive”. The figure for `COc1cc2c(cc1OC)CN(C(=O)c1cc(=O)c3ccccc3o1)CC2` is 11.2 µM (active). As for `COc1ccc2cc(C(=O)C3CCCN(Cc4ccccn4)C3)ccc2c1` (stereo unspecified), the Potency result was “inactive”. With `C=CCN=c1scc(-c2ccc(F)cc2)n1/N=C/c1ccccn1`, the Potency entry is “inactive”.

Consider `Cc1noc(C)c1COc1cccc(C(=O)OCC(=O)N2CC(=O)Nc3ccccc32)c1`, for which the Potency is 6.27 µM (active). As for `COc1cc(/C=C2/SC(=S)N(Cc3ccccc3)C2=O)cc(Cl)c1O`, the figure is 3.96 µM (active); as for `Cc1ccc(-c2cc(-c3ccco3)c3c(N)c(C(=O)NN)oc3n2)cc1`, 14.6 µM (active); as for `N#Cc1c(C(F)(F)F)cc(-c2cccs2)nc1SCC(=O)Nc1cccc(Cl)c1`, “inactive”. `COc1ccc2c(Cl)c(C(=O)N/N=C3\CCCC(=O)C3)sc2c1`: the Potency was 17.7 µM (active).

As for `Cc1cnc(NC(=O)CC(C)c2ccccc2)s1` (stereo unspecified), the Potency was 5.59 µM (active).

Regarding `Cn1cccc1/C=C1\SC(=Nc2ccccc2)NC1=O`, the Potency is 5.59 µM (active). The entry for `CCC(=O)OCc1cnc(C)c2oc(=O)c(C(=O)Nc3ccccc3C(F)(F)F)cc12` is “inactive”.

Take `CCCn1c(CN2CCN(C(=O)OCC)CC2)nc2cc(NC(=O)C(C)C)ccc21`: the Potency was 12.5 µM (active). For the compound `CC(=O)c1cccc(NC(=S)N2c3ccccc3CC2C)c1` (stereo unspecified), the Potency result is “inactive”. As for `CCc1c(C)nc(SCC(=O)c2cccs2)c(C#N)c1C`, the entry is “inactive”.

For the compound `Cc1ccc2nc(-c3ccccn3)c(NC3CCCC3)n2c1`, the Potency entry is “inactive”. As for `COc1ccc(-c2cnc3c(NC=O)cc(-c4ccoc4)cn23)cc1OC`, the figure is 11.2 µM (active). The figure for `CN1/C(=C/C=C(/C#N)C(N)=O)C(C)(C)c2ccccc21` is 7.04 µM (active); for `S=C(Nc1ccccc1)N1CCn2c1nc1ccccc12` it is “inactive”. Turning to `Cc1ccc(N/C(N)=N/c2nc(CSc3nnc(C)s3)cc(=O)[nH]2)c(C)c1`, the Potency is 1.77 µM (active). The figure for `Cc1ccccc1OCC(=O)NNC(=O)Nc1ccc(Cl)cc1` is 4.98 µM (active). As to `Cc1nc(CSc2nsc(/C=C/N(C)C)c2C#N)cs1`, the Potency entry is “inactive”.

On to `CCOC(=O)c1ccc(NC(=O)CSc2nc(-c3ccc(F)cc3)cc(C(F)(F)F)c2C#N)cc1`, for which the Potency is 18.4 µM (active). The figure for `O=C(CCc1ccccc1)Nc1ccc(Cl)cn1` is 3.96 µM (active).
